EPAC1 ag = qHTS for Agonist of cAMP-regulated guanine nucleotide exchange factor 3 (EPAC1): primary screen. Potency, µM (series often up to 154 µM), inactives show at the top dose activation, hits mostly activators. 360,000 tested, 0.073% active. EPAC1 agonist qHTS, biochemical assay; response scale: 100% = response to 6.5 mM cAMP. Rap guanine nucleotide exchange factor 3 (Homo sapiens), O95398; also: nearly all actives have a fitted effect of over 60% in size
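EPAC1 100 nM, Rap1B–BODIPY-GDP 250 nM, unlabeled GDP 50 uM; compound titration; 5 min RT; kinetic read ex480/em540 at 5-min intervals ×30 min; data normalized to 6.5 mM cAMP agonist control.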
EPAC2 agonist = qHTS for Agonist of cAMP-regulated guanine nucleotide exchange factor 4 (EPAC2): primary screen; EPAC2 activation, biochemical qHTS; response scale: 100% = 6.5 mM cAMP response; Potency, µM (highest dose often 154 µM), inactives show top-dose activation, actives largely listed as activators; 360,000 tested, 0.079% active; Rap guanine nucleotide exchange factor 4 (Homo sapiens), Q8WZA2; also: nearly all actives have a fitted effect of over 50% in size
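Compounds were added across a concentration range to EPAC2 (100 nM), RAP1B-BODIPY-GDP (250 nM) and GDP (50 uM). After 5 min at room temperature, fluorescence was recorded at 5-min intervals for 30 min.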
Rango release inh = qHTS Assay for Inhibitors of RanGTP induced Rango (Ran-regulated importin-beta cargo) - Importin beta complex dissociation | Biochemical FRET Rango-importin beta, RanGTP-induced dissociation | Potency, µM (highest dose often 46.1 µM), without a hit: top-dose activity change, negative = inhibition | AID 540253, 2011 | Snurportin-1 (Homo sapiens) + GTP-binding nuclear protein Ran (Homo sapiens) + Importin … | 340,000 tested, 0.071% active; calls by dose curve; also: % of control where 0% means no effect; nearly all actives have a fitted effect of over 45% in size
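Compounds preincubate 5 min with complex of recombinant Rango and importin beta in PBS with 1 mM DTT. Ran (0.6 uM) loaded with 2 mM GTP plus 0.2 uM RCC1 starts dissociation; FRET is recorded 45 min later.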
Rango complex inh = qHTS Assay for Inhibitors of Rango (Ran-regulated importin-beta cargo) - Importin beta complex formation. Rango CFP/YFP FRET sensor + importin beta, 45 min. Potency, µM (top dose mostly 92.2 µM), without a hit: at the top dose inhibition of complex formation. 340,000 tested, 0.031% active. AID 540263, 2011; calls by dose curve;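 also: 0% = DMSO wells and 100% = buffer wells lacking importin beta; nearly all actives have a fitted effect of over 15% in size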
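FRET biosensor (snurportin 1 IBB flanked by EYFP and cerulean), 50 nM, with compound 5 min, then 0.125 microM importin beta in PBS, 1 mM DTT, 0.02% Tween-20, 0.1% BSA. CFP/YFP ratio read after 45 min at room temperature; pre-read flags interference.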
EPAC1 antag = qHTS for Antagonist of cAMP-regulated guanine nucleotide exchange factor 3 (EPAC1): primary screen; EPAC1 GEF assay, Rap1b-BODIPY-GDP exchange fluorescence; Potency, µM (doses to about 115 µM), inactives show at the top dose activity change, negative = inhibition, most hits filed as inhibitors; 360,000 tested, 0.14% active; AID 720709, 2013;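 also: plate controls were vehicle for no effect and positive control for full effect; nearly all actives have a fitted effect of over 50% in size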
EPAC2 antagonist = qHTS for Antagonist of cAMP-regulated guanine nucleotide exchange factor 2 (EPAC2): primary screen | Rap guanine nucleotide exchange factor 4 (Homo sapiens), Q8WZA2 | EPAC2 GEF exchange of Rap1B-BODIPY-GDP, fluorescence | Potency, µM (doses to about 114 µM), for the others: at the highest dose activity, negative = inhibition, hits mostly inhibitors | 360,000 tested, 0.18% active; also: % is scaled to controls: 0 for no effect and ±100 for the full control effect; nearly all actives have a fitted effect of over 45% in size
Numbers without * were called inactive; ? = inconclusive; nt = no result shown. Rows were chosen to be rich in hits. Some 0.43% of all compounds tested hit in one or more screens of this group. Unless noted, calls follow the shape of the dose curve; as a rule, active = well fitted curve in the direction sought with a large enough effect; inconclusive = small, poorly fitted or top-dose-only effect, or another doubt; inactive = no such curve, though single readings can be large; an effect the other way counts as inactive or inconclusive. Potency is read from the fitted curve at half-maximal effect.

SMILES	EPAC1 ag	EPAC2 agonist	Rango release inh	Rango complex inh	EPAC1 antag	EPAC2 antagonist
O=C(Nc1ccc(Oc2ccc(Cl)cc2)c(Cl)c1)c1cc(I)cc(I)c1O	-13.7%	4.2%	-3.2%	-1.9%	39.8µM*	?
CCOC(=O)[C@]12Cc3c(cc(OC)c(OC)c3OC)[C@H]1N(CCC(=O)OC)C(=O)c1ccccc12	2.9%	4.4%	nt	nt	-3.5%	2.6%
CCOC(=O)CNC(=O)N1Cc2ccc(Br)cc2-n2nncc2C1	-6.8%	-2.5%	nt	nt	-15.6%	-16.1%
CCOC(=O)c1c(-n2c(C)cc(C=C3C(=O)NC(=O)NC3=O)c2C)sc2c1CCCC2	1.4%	-6.9%	16.0%	0.2%	-2.0%	3.7%
CCCCOCCCn1c(N)c(C(=O)OC(C)COC)c2nc3ccccc3nc21 (configuration not stated)	-1.5%	0.7%	9.2µM*	?	19.3%	7.5%
COc1cc(/C=C/c2nc3ccccc3c(=O)n2-c2cccc(O)c2)ccc1O	5.2%	-0.5%	?	?	50.1µM*	-2.3%
CC(Cc1ccccc1)NC(=O)CCCCC(=O)NC(C)Cc1ccccc1 (configuration not stated)	-5.3%	1.1%	-4.7%	7.4%	-9.6%	-2.9%
CCN(CC)c1ccc(N=Cc2c(O)n(CCC3=CCCCC3)c(=O)[nH]c2=O)cc1	5.3%	?	?	?	6.8%	56.2µM*
COc1ccc(NC(=O)CN(C)C(=O)CSC(c2ccccc2)c2ccccc2)cc1	0.3%	9.3%	-7.8%	-0.3%	-25.0%	-15.4%
CN1/C(=C\C=C2C(=O)NC(=S)NC2=O)C(C)(C)c2ccccc21	?	50.1µM*	?	?	130.6%	199.8%
COCCCn1c(N)c(C(=O)OC(C)COC)c2nc3ccccc3nc21 (configuration not stated)	-4.3%	-7.0%	?	?	7.8%	0.7%
O=c1[nH]c(=S)n(-c2ccccc2F)c(O)c1C=Nc1ccc(N2CCOCC2)cc1	56.2µM*	?	?	?	88.2%	92.7%
O=[N+]([O-])c1ccc(N2CCCCC2)c2ncccc12	8.0%	22.2%	-12.5%	0.5%	-27.3%	-20.7%
c1cc(C2N3CCCN2CC3)ccn1 (configuration not stated)	-2.1%	2.6%	-18.9%	3.7%	-21.4%	-12.8%
CCOC(=O)[C@]12Cc3ccccc3[C@H]1N(Cc1ccccc1)C(=O)c1cc(OC)ccc12	4.0%	7.6%	nt	nt	-23.9%	28.2µM*
Nc1ccc2ccc3cccc[n+]3c2c1	100µM*	112µM*	?	?	342.2%	359.7%
CC(Cc1ccccc1Sc1ccccc1O)N(C)C (configuration not stated)	-1.6%	6.2%	-5.3%	0.1%	-7.0%	-0.3%
O=[N+]([O-])c1cc([As](=O)(O)c2ccc(O)c([N+](=O)[O-])c2)ccc1O	-4.2%	-0.6%	14.0%	0.4%	9.9%	17.8µM*
CCOC(=O)[C@]12Cc3cc(Cl)ccc3[C@H]1N(C(C)C)C(=O)c1ccccc12	-7.2%	9.1%	nt	nt	-4.7%	16.8µM*
CC1(C)OC(c2ccccc2)=C/C(=C/C=C2C(=O)NC(=S)NC2=O)O1	-118.8%	-42.0%	?	?	77.1%	?
O=[N+]([O-])c1ccc(NCc2ccccc2)c2nonc12	56.2µM*	56.2µM*	?	?	34.4%	36.4%
CCOc1ccc(N2C(=O)/C(=C/c3ccco3)C(=O)NC2=S)cc1	-3.2%	2.6%	-16.4%	?	11.2µM*	?
COc1cc(/C=C/c2nc3ccccc3c(=O)n2-c2ccccc2O)ccc1O	8.8%	1.8%	?	?	?	-25.6%
Cc1ccccc1-n1c(O)c(/C=C/C=Nc2ccccc2)c(=O)[nH]c1=O	89.1µM*	?	?	?	64.2%	88.5%
Cn1c(O)c(C(=Nc2ccccc2)SCc2ccc(Cl)cc2)c(=O)n(C)c1=O	-8.5%	9.2%	-18.9%	?	-19.2%	-1.0%
SMILES	EPAC1 ag	EPAC2 agonist	Rango release inh	Rango complex inh	EPAC1 antag	EPAC2 antagonist
O=C1NC(=O)N(Cc2ccccc2)C(=O)/C1=C\c1ccco1	-15.2%	-2.5%	?	?	?	-2.9%
COc1ccc(C(SCC(NC(=O)OCc2ccccc2)C(=O)O)c2ccc(OC)cc2)cc1 (configuration not stated)	-4.4%	2.8%	nt	nt	-3.9%	14.1µM*
CCCCN1C(=O)/C(=C\c2ccco2)C(=O)N(CCc2ccccc2)C1=O	-0.2%	6.6%	-22.1%	-3.3%	25.1µM*	-1.3%
CN1[C@@H]2CC[C@H]1CC(OC1c3ccccc3CCc3ccccc31)C2 (some centres not stated)	-8.8%	-3.3%	15.5%	-1.4%	-0.8%	4.4%
Cc1cccc(-n2c(O)c(/C=C/C=Nc3ccccc3)c(=O)[nH]c2=O)c1	100µM*	-21.6%	?	?	6.4%	9.1%
CCOc1ccc(N2C(=O)/C(=C\c3cccs3)C(=O)NC2=S)cc1	-2.9%	6.5%	1.3%	?	21.8%	9.0%
COc1ccc(OC)c(/C=N/OC(=O)Nc2ccc(Cl)cc2)c1	5.8%	17.9%	0.5%	3.4%	-16.2%	6.3%
O=[N+]([O-])c1ccc(N2CCCCCC2)c2nonc12	100µM*	100µM*	?	?	67.1%	42.3%
Cc1c(NS(=O)(=O)c2ccccc2)ccc([N+](=O)[O-])c1Cl	-5.6%	-1.0%	2.8%	-1.0%	-28.8%	39.8µM*
Cn1cccc1/C=C1/C(=O)NC(=S)N(Cc2ccc(F)cc2)C1=O	-11.7%	3.1%	-21.9%	1.8%	15.8µM*	-0.3%
Cc1cccc(N2C(=O)NC(=O)/C(=C\c3cc(C)n(-c4sc5c(c4C#N)CCCC5)c3C)C2=O)c1C	11.7%	-2.7%	-1.1%	-3.1%	35.5µM*	-22.3%
O=c1cc(C(F)(F)F)c2cc3c4c(c2o1)CCCN4CCC3	?	44.7µM*	?	?	99.0%	20.6%

Screens (PubChem BioAssay)
